# From PMC5540273 (PLoS ONE, 2017)
# Where two headings read alike, the source gives them in different places.
# Experiments:
# Conditions in all cases: n = 1
# PAK6 = tested on: PAK6
# PAK7 = tested on: PAK7
# PCTK1 = tested on: T1, PCTK1
# T1 construct: gene CDK16
# PCTK2 = tested on: T2, PCTK2
# T2 construct: gene CDK17
# PCTK3 = tested on: T3, PCTK3
# T3 construct: gene CDK18
# PDGFRA = tested on: PDGFRA
# PDGFRB = tested on: PDGFRB
# PDPK1 = tested on: PDPK1
# PFTAIRE2 = tested on: PFTAIRE2
# PFTK1 = tested on: T4, PFTK1
# T4 construct: gene CDK14
# PHKG1 = tested on: PHKG1
# PHKG2 = tested on: PHKG2
# PIK3C2B = tested on: PIK3C2B
# PIK3C2G = tested on: PIK3C2G
# PIK3CA = tested on: PIK3CA
# PIK3CB = tested on: PIK3CB
# PIK3CD = tested on: PIK3CD
# PIK3CG = tested on: PIK3CG
# PIK4CB = tested on: T5, PIK4CB
# T5 construct: gene PI4KB
# PIKFYVE = tested on: PIKFYVE
# [1] = concentration: 1 μM, replicates: in singlicate
# 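Note: KINOMEscan kinase panel screen.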
smiles,measurement,setting,value
CC(C)(C)c1ccc(C(=O)Nc2cn3cc(-c4cccnc4)ccc3n2)cc1,%Inh,PAK6; [1],15%
same,%Inh,PAK7; [1],10%
same,%Inh,PCTK1; [1],0%
same,%Inh,PCTK2; [1],13%
same,%Inh,PCTK3; [1],19%
same,%Inh,PDGFRA; [1],57%
same,%Inh,PDGFRB; [1],95.4%
same,%Inh,PDPK1; [1],2%
same,%Inh,PFTAIRE2; [1],2%
same,%Inh,PFTK1; [1],22%
same,%Inh,PHKG1; [1],8%
same,%Inh,PHKG2; [1],34%
same,%Inh,PIK3C2B; [1],0%
same,%Inh,PIK3C2G; [1],24%
same,%Inh,PIK3CA; [1],0%
same,%Inh,PIK3CB; [1],45%
same,%Inh,PIK3CD; [1],0%
same,%Inh,PIK3CG; [1],0%
same,%Inh,PIK4CB; [1],16%
same,%Inh,PIKFYVE; [1],22%
O=c1cc(N2CCOCC2)nc2n(Cc3cccc(Cl)c3Cl)ccn12 [GSK2286295],%Inh,PAK6; [1],0%
same,%Inh,PAK7; [1],22%
same,%Inh,PCTK1; [1],6%
same,%Inh,PCTK2; [1],15%
same,%Inh,PCTK3; [1],13%
same,%Inh,PDGFRA; [1],0%
same,%Inh,PDGFRB; [1],37%
same,%Inh,PDPK1; [1],0%
same,%Inh,PFTAIRE2; [1],23%
same,%Inh,PFTK1; [1],2%
same,%Inh,PHKG1; [1],0%
same,%Inh,PHKG2; [1],19%
same,%Inh,PIK3C2B; [1],22%
same,%Inh,PIK3C2G; [1],0%
same,%Inh,PIK3CA; [1],20%
same,%Inh,PIK3CB; [1],98.7%
same,%Inh,PIK3CD; [1],89%
same,%Inh,PIK3CG; [1],50%
same,%Inh,PIK4CB; [1],0%
same,%Inh,PIKFYVE; [1],0%
C[C@@H]1CCCCN1c1cc(-c2ccc3c(N)n[nH]c3c2)nc(N)n1 [GSK2258759],%Inh,PAK6; [1],0%
same,%Inh,PAK7; [1],0%
same,%Inh,PCTK1; [1],5%
same,%Inh,PCTK2; [1],0%
same,%Inh,PCTK3; [1],0%
same,%Inh,PDGFRA; [1],0%
same,%Inh,PDGFRB; [1],6%
same,%Inh,PFTAIRE2; [1],3%
same,%Inh,PFTK1; [1],17%
same,%Inh,PHKG1; [1],0%
same,%Inh,PHKG2; [1],0%
same,%Inh,PIK3C2B; [1],0%
same,%Inh,PIK3C2G; [1],0%
same,%Inh,PIK3CA; [1],0%
same,%Inh,PIK3CB; [1],0%
same,%Inh,PIK3CD; [1],0%
same,%Inh,PIK3CG; [1],0%
same,%Inh,PIK4CB; [1],0%
same,%Inh,PIKFYVE; [1],7%
Cn1ccc2ncnc(Oc3ccc(Nc4nc5ccccc5[nH]4)cc3)c21,%Inh,PAK6; [1],9%
same,%Inh,PAK7; [1],0%
same,%Inh,PCTK1; [1],0%
same,%Inh,PCTK2; [1],0%
same,%Inh,PCTK3; [1],12%
same,%Inh,PDGFRA; [1],8%
same,%Inh,PDGFRB; [1],0%
same,%Inh,PDPK1; [1],19%
same,%Inh,PFTAIRE2; [1],7%
same,%Inh,PFTK1; [1],0%
same,%Inh,PHKG1; [1],0%
same,%Inh,PHKG2; [1],25%
same,%Inh,PIK3C2B; [1],0%
same,%Inh,PIK3C2G; [1],0%
same,%Inh,PIK3CA; [1],0%
same,%Inh,PIK3CB; [1],0%
same,%Inh,PIK3CD; [1],0%
same,%Inh,PIK3CG; [1],0%
same,%Inh,PIK4CB; [1],0%
same,%Inh,PIKFYVE; [1],0%
Cc1ccc(NC(=O)Nc2cc(C(C)(C)C)nn2-c2ccccc2)cc1 [GSK1014915],%Inh,PAK6; [1],0%
same,%Inh,PAK7; [1],0%
same,%Inh,PCTK1; [1],6%
same,%Inh,PCTK2; [1],0%
same,%Inh,PCTK3; [1],27%
same,%Inh,PDGFRA; [1],36%
same,%Inh,PDGFRB; [1],98.9%
same,%Inh,PDPK1; [1],0%
same,%Inh,PFTAIRE2; [1],10%
same,%Inh,PFTK1; [1],9%
same,%Inh,PHKG1; [1],4%
same,%Inh,PHKG2; [1],0%
same,%Inh,PIK3C2B; [1],0%
same,%Inh,PIK3C2G; [1],0%
same,%Inh,PIK3CA; [1],0%
same,%Inh,PIK3CB; [1],0%
same,%Inh,PIK3CD; [1],0%
same,%Inh,PIK3CG; [1],0%
same,%Inh,PIK4CB; [1],4%
same,%Inh,PIKFYVE; [1],0%
Cc1c(O)cccc1Nc1ccnc2ccc(C(F)(F)F)cc12.Cl [GW466413],%Inh,PAK6; [1],0%
same,%Inh,PAK7; [1],0%
same,%Inh,PCTK1; [1],0%
same,%Inh,PCTK2; [1],0%
same,%Inh,PCTK3; [1],0%
same,%Inh,PDGFRA; [1],0%
same,%Inh,PDGFRB; [1],5%
same,%Inh,PDPK1; [1],0%
same,%Inh,PFTAIRE2; [1],0%
same,%Inh,PFTK1; [1],0%
same,%Inh,PHKG1; [1],3%
same,%Inh,PHKG2; [1],0%
same,%Inh,PIK3C2B; [1],18%
same,%Inh,PIK3C2G; [1],48%
same,%Inh,PIK3CA; [1],0%
same,%Inh,PIK3CB; [1],0%
same,%Inh,PIK3CD; [1],25%
same,%Inh,PIK3CG; [1],0%
same,%Inh,PIK4CB; [1],3%
same,%Inh,PIKFYVE; [1],11%
Cc1cccc(-c2nc(-c3ccc(S(C)(=O)=O)cc3)sc2-c2ccnc(NCCc3ccccc3)c2)c1,%Inh,PAK6; [1],5%
same,%Inh,PAK7; [1],5%
same,%Inh,PCTK1; [1],15%
same,%Inh,PCTK2; [1],3%
same,%Inh,PCTK3; [1],0%
same,%Inh,PDGFRA; [1],89%
same,%Inh,PDGFRB; [1],100%
same,%Inh,PDPK1; [1],17%
same,%Inh,PFTAIRE2; [1],5%
same,%Inh,PFTK1; [1],0%
same,%Inh,PHKG1; [1],0%
same,%Inh,PHKG2; [1],9%
same,%Inh,PIK3C2B; [1],0%
same,%Inh,PIK3C2G; [1],18%
same,%Inh,PIK3CA; [1],1%
same,%Inh,PIK3CB; [1],11%
same,%Inh,PIK3CD; [1],26%
same,%Inh,PIK3CG; [1],17%
same,%Inh,PIK4CB; [1],0%
same,%Inh,PIKFYVE; [1],0%
Cc1cccc(-c2nc(Nc3ccncc3)c3ccccc3n2)n1 [GW855857],%Inh,PAK6; [1],3%
same,%Inh,PAK7; [1],0%
same,%Inh,PCTK1; [1],0%
same,%Inh,PCTK2; [1],10%
same,%Inh,PCTK3; [1],0%
same,%Inh,PDGFRA; [1],0%
same,%Inh,PDGFRB; [1],3%
same,%Inh,PDPK1; [1],24%
same,%Inh,PFTAIRE2; [1],0%
same,%Inh,PFTK1; [1],0%
same,%Inh,PHKG1; [1],47%
same,%Inh,PHKG2; [1],3%
same,%Inh,PIK3C2B; [1],0%
same,%Inh,PIK3C2G; [1],0%
same,%Inh,PIK3CA; [1],0%
same,%Inh,PIK3CB; [1],0%
same,%Inh,PIK3CD; [1],0%
same,%Inh,PIK3CG; [1],0%
same,%Inh,PIK4CB; [1],0%
same,%Inh,PIKFYVE; [1],57%
Cc1ccc(NC(=O)Nc2cccc(C(F)(F)F)c2)cc1 [GSK955403],%Inh,PAK6; 1 µM,36%
same,%Inh,PAK7; 1 µM,1%
same,%Inh,PCTK1; 1 µM,0%
same,%Inh,PCTK2; 1 µM,2%
same,%Inh,PCTK3; 1 µM,0%
same,%Inh,PDGFRA; 1 µM,0%
same,%Inh,PDGFRB; 1 µM,45%
same,%Inh,PDPK1; 1 µM,14%
same,%Inh,PFTAIRE2; 1 µM,1%
same,%Inh,PFTK1; 1 µM,5%
same,%Inh,PHKG1; 1 µM,12%
same,%Inh,PHKG2; 1 µM,15%
same,%Inh,PIK3C2B; 1 µM,1%
same,%Inh,PIK3C2G; 1 µM,36%
same,%Inh,PIK3CA; 1 µM,5%
same,%Inh,PIK3CB; 1 µM,0%
same,%Inh,PIK3CD; 1 µM,0%
same,%Inh,PIK3CG; 1 µM,9%
same,%Inh,PIK4CB; 1 µM,0%
same,%Inh,PIKFYVE; 1 µM,0%
O=C(Nc1n[nH]c2nc(-c3nccs3)c(Br)cc12)C1CCCC1 [SB-742609],%Inh,PAK6; [1],0%
same,%Inh,PAK7; [1],0%
same,%Inh,PCTK1; [1],48%
same,%Inh,PCTK2; [1],47%
same,%Inh,PCTK3; [1],50%
same,%Inh,PDGFRA; [1],0%
same,%Inh,PDGFRB; [1],27%
same,%Inh,PDPK1; [1],0%
same,%Inh,PFTAIRE2; [1],7%
same,%Inh,PFTK1; [1],26%
same,%Inh,PHKG1; [1],0%
same,%Inh,PHKG2; [1],0%
same,%Inh,PIK3C2B; [1],0%
same,%Inh,PIK3C2G; [1],0%
same,%Inh,PIK3CA; [1],0%
same,%Inh,PIK3CB; [1],0%
same,%Inh,PIK3CD; [1],0%
same,%Inh,PIK3CG; [1],0%
same,%Inh,PIK4CB; [1],0%
same,%Inh,PIKFYVE; [1],0%
O=S(=O)(c1ccc(-c2ccnc3[nH]ccc23)cc1)N1CCCC1 [GSK846226],%Inh,PAK6; [1],20%
same,%Inh,PAK7; [1],15%
same,%Inh,PCTK1; [1],7%
same,%Inh,PCTK2; [1],0%
same,%Inh,PCTK3; [1],0%
same,%Inh,PDGFRA; [1],0%
same,%Inh,PDGFRB; [1],24%
same,%Inh,PDPK1; [1],0%
same,%Inh,PFTAIRE2; [1],24%
same,%Inh,PFTK1; [1],27%
same,%Inh,PHKG1; [1],0%
same,%Inh,PHKG2; [1],10%
same,%Inh,PIK3C2B; [1],3%
same,%Inh,PIK3C2G; [1],0%
same,%Inh,PIK3CA; [1],8%
same,%Inh,PIK3CB; [1],0%
same,%Inh,PIK3CD; [1],0%
same,%Inh,PIK3CG; [1],14%
same,%Inh,PIK4CB; [1],23%
same,%Inh,PIKFYVE; [1],0%
